This is part of a sample that, as a whole, favours compounds with a hit. Of some 83,000 tested, about 20% had one in any assay.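 For each line, cells grew in 96-well plates with the test compound present at a single concentration for 48 hours.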 Calls of active or inactive are those of the source. How the source made its calls: active means growth percent below 10; inactive means the rest.
Key:
Test in all cases: NCI-60 one-dose screen, 48 h (100 = growth as untreated, 0 = no growth, -100 = all killed)
Settings in all cases: 10 µM unless noted
HCT-15 colon = test system: HCT-15 colon
HT29 colon = test system: HT29 colon
SNB-75 CNS = test system: SNB-75 CNS
SNB-19 CNS = test system: SNB-19 CNS
U251 CNS = test system: U251 CNS
PC-3 prostate = test system: PC-3 prostate
SK-MEL-5 melanoma = test system: SK-MEL-5 melanoma
UACC-62 melanoma = test system: UACC-62 melanoma
LOX IMVI melanoma = test system: LOX IMVI melanoma
SK-MEL-28 melanoma = test system: SK-MEL-28 melanoma
SK-MEL-2 melanoma = test system: SK-MEL-2 melanoma
EKVX NSCLC = test system: EKVX NSCLC
SN12C renal = test system: SN12C renal
UO-31 renal = test system: UO-31 renal
TK-10 renal = test system: TK-10 renal
ACHN renal = test system: ACHN renal
CAKI-1 renal = test system: CAKI-1 renal
A498 renal = test system: A498 renal
CCRF-CEM leukemia = test system: CCRF-CEM leukemia
MOLT-4 leukemia = test system: MOLT-4 leukemia

Measured: growth

Cc1ccc(Nc2cc(N)nc(N)n2)cc1Cl
inactive: HCT-15 colon 97.1% | HT29 colon 98.2% | SNB-75 CNS 80.2% | SNB-19 CNS 104% | U251 CNS 97.3% | PC-3 prostate 94.2% | SK-MEL-5 melanoma 97.5% | UACC-62 melanoma 90.8% | LOX IMVI melanoma 97.3% | SK-MEL-28 melanoma 109% | SK-MEL-2 melanoma 103% | EKVX NSCLC 67.7% | SN12C renal 104% | UO-31 renal 83.4% | TK-10 renal 111% | ACHN renal 101% | CAKI-1 renal 81.6% | A498 renal 101% | CCRF-CEM leukemia 96.6% | MOLT-4 leukemia 93.7%

O=S(=O)(NCCCNc1nccc(-c2c(-c3ccc(F)c(O)c3)nc3occn23)n1)c1ccc(Cl)cc1
inactive: HCT-15 colon 73.2% | HT29 colon 54.4% | SNB-75 CNS 95.6% | SNB-19 CNS 97% | U251 CNS 94% | PC-3 prostate 56.8% | SK-MEL-5 melanoma 33.2% | UACC-62 melanoma 11.7% | LOX IMVI melanoma 36.2% | SK-MEL-28 melanoma 30% | SK-MEL-2 melanoma 25.6% | EKVX NSCLC 65.6% | SN12C renal 59.5% | UO-31 renal 36.4% | TK-10 renal 103% | ACHN renal 56.3% | CAKI-1 renal 41.7% | A498 renal 84.9% | CCRF-CEM leukemia 47.9% | MOLT-4 leukemia 48.9%

CCNCCNc1cc(-c2ccc(C(F)(F)F)cc2)c(C#N)c2nc3ccccc3n12
active: HCT-15 colon -75.4% | HT29 colon -61.7% | SNB-75 CNS -95.5% | SNB-19 CNS -78.1% | U251 CNS -87.1% | PC-3 prostate -72.6% | SK-MEL-5 melanoma -91.8% | UACC-62 melanoma -74.4% | LOX IMVI melanoma -95.4% | SK-MEL-28 melanoma -86.4% | SK-MEL-2 melanoma -47.6% | EKVX NSCLC -66% | SN12C renal -62% | UO-31 renal -88.3% | TK-10 renal -67.3% | ACHN renal -88.8% | CAKI-1 renal -96.9% | A498 renal -88.4% | CCRF-CEM leukemia -42.9% | MOLT-4 leukemia -32.7%

COc1cc2c(c(OC)c1OC)CCC(c1cccc(NC(=O)c3ccc(Br)cc3)c1)O2 (stereo not given)
inactive: HCT-15 colon 85.2% | HT29 colon 77.4% | SNB-75 CNS 86% | SNB-19 CNS 86% | U251 CNS 90% | PC-3 prostate 60.5% | SK-MEL-5 melanoma 71.4% | UACC-62 melanoma 60.6% | LOX IMVI melanoma 90.4% | SK-MEL-28 melanoma 89.7% | SK-MEL-2 melanoma 87.4% | EKVX NSCLC 77.2% | SN12C renal 85.7% | UO-31 renal 66.6% | TK-10 renal 89.9% | ACHN renal 91.2% | CAKI-1 renal 90.3% | A498 renal 69.3% | CCRF-CEM leukemia 67% | MOLT-4 leukemia 41.1%

COC(=O)[C@]12CCC(C)(C)C[C@H]1[C@H]1/C(=N/OCCc3nn[nH]n3)C[C@@H]3[C@@]4(C)CC[C@H](OC(C)=O)C(C)(C)[C@@H]4CC[C@@]3(C)[C@]1(C)CC2
inactive: HCT-15 colon 33.3% | HT29 colon 43.1% | SNB-75 CNS 43% | SNB-19 CNS 34% | U251 CNS 36.3% | PC-3 prostate 26.7% | UACC-62 melanoma 13.2% | LOX IMVI melanoma 19.8% | SK-MEL-28 melanoma 41.9% | SK-MEL-2 melanoma 58.8% | EKVX NSCLC 35.6% | SN12C renal 39% | UO-31 renal 15.5% | TK-10 renal 55.6% | ACHN renal 32.8% | CAKI-1 renal 39.8% | CCRF-CEM leukemia 33.5% | MOLT-4 leukemia 27.6%
active: SK-MEL-5 melanoma -45% | A498 renal -19%

NS(=O)(=O)c1ccc(N=Nc2c(O)n(Cc3ccccc3)c3ccc(Cl)cc23)cc1
inactive: HCT-15 colon 88.8% | HT29 colon 94.6% | SNB-19 CNS 40.8% | U251 CNS 81.7% | PC-3 prostate 83.8% | SK-MEL-5 melanoma 80.5% | UACC-62 melanoma 66.6% | LOX IMVI melanoma 97.6% | SK-MEL-28 melanoma 93.2% | SK-MEL-2 melanoma 98.6% | EKVX NSCLC 91.2% | SN12C renal 87.3% | UO-31 renal 81.2% | TK-10 renal 95% | ACHN renal 64.9% | CAKI-1 renal 64.4% | A498 renal 78.3% | CCRF-CEM leukemia 96.2% | MOLT-4 leukemia 72.2%
active: SNB-75 CNS -9.32%

N#Cc1c(-c2ccccc2)[nH]c2ncc(-c3ccccc3)n2c1=O
inactive: HCT-15 colon 93.5% | HT29 colon 106% | SNB-75 CNS 78.8% | SNB-19 CNS 105% | U251 CNS 93.1% | PC-3 prostate 74.6% | SK-MEL-5 melanoma 87.7% | UACC-62 melanoma 87.8% | LOX IMVI melanoma 86.8% | SK-MEL-28 melanoma 102% | SK-MEL-2 melanoma 72.9% | EKVX NSCLC 75.3% | SN12C renal 99.5% | UO-31 renal 65.4% | TK-10 renal 120% | ACHN renal 83.4% | CAKI-1 renal 83.4% | A498 renal 102% | CCRF-CEM leukemia 104% | MOLT-4 leukemia 101%

Cc1cc(N2CCN(CC(=O)Nc3ccc4c(ccn4C)c3)CC2)nc(N2CCCCCC2)n1
inactive: HCT-15 colon 79% | HT29 colon 56.9% | SNB-75 CNS 90.1% | SNB-19 CNS 89.1% | U251 CNS 85.9% | PC-3 prostate 82.8% | SK-MEL-5 melanoma 92.1% | UACC-62 melanoma 84.3% | LOX IMVI melanoma 92.8% | SK-MEL-28 melanoma 96.9% | SK-MEL-2 melanoma 92.1% | EKVX NSCLC 86.2% | SN12C renal 98% | UO-31 renal 67.1% | TK-10 renal 87.2% | ACHN renal 88.4% | CAKI-1 renal 84.6% | A498 renal 46.3% | CCRF-CEM leukemia 35.3% | MOLT-4 leukemia 85.3%

CCOC(=O)n1ccn(C)c1=S
inactive: HCT-15 colon 104% | HT29 colon 96.2% | SNB-75 CNS 104% | SNB-19 CNS 110% | U251 CNS 100% | PC-3 prostate 91% | SK-MEL-5 melanoma 109% | UACC-62 melanoma 108% | LOX IMVI melanoma 105% | SK-MEL-28 melanoma 108% | SK-MEL-2 melanoma 97.8% | EKVX NSCLC 100% | SN12C renal 105% | UO-31 renal 80.7% | TK-10 renal 98.6% | ACHN renal 99.3% | CAKI-1 renal 95.4% | A498 renal 115% | CCRF-CEM leukemia 98% | MOLT-4 leukemia 103%

CCSc1nc2scc(C)c2c(=O)[nH]1
inactive: HCT-15 colon 104% | HT29 colon 105% | SNB-75 CNS 90.2% | SNB-19 CNS 96.5% | U251 CNS 97.1% | PC-3 prostate 98.7% | SK-MEL-5 melanoma 99.9% | UACC-62 melanoma 94.1% | LOX IMVI melanoma 99.7% | SK-MEL-28 melanoma 105% | SK-MEL-2 melanoma 105% | EKVX NSCLC 97.7% | SN12C renal 99.4% | UO-31 renal 88.6% | TK-10 renal 110% | ACHN renal 101% | CAKI-1 renal 92.3% | A498 renal 89.7% | CCRF-CEM leukemia 99.2% | MOLT-4 leukemia 96%

O=C(Nc1ccc(OS(=O)(=O)c2ccc(F)cc2)cc1)C1CCCCCC1
inactive: HCT-15 colon 54.7% | HT29 colon 31.6% | SNB-75 CNS 102% | SNB-19 CNS 89.4% | U251 CNS 72.9% | PC-3 prostate 88.3% | SK-MEL-5 melanoma 71.9% | UACC-62 melanoma 85.5% | LOX IMVI melanoma 86.7% | SK-MEL-28 melanoma 109% | SK-MEL-2 melanoma 98.2% | EKVX NSCLC 96% | SN12C renal 88.9% | UO-31 renal 101% | TK-10 renal 107% | ACHN renal 110% | CAKI-1 renal 91.7% | A498 renal 85.1% | CCRF-CEM leukemia 81.5% | MOLT-4 leukemia 77.4%

COc1ccc(-c2nn(-c3cccc(Cl)c3)cc2-c2cc(-c3ccc(Br)cc3)nc(N)n2)cc1
inactive: HCT-15 colon 81.4% | HT29 colon 86% | SNB-75 CNS 96.9% | SNB-19 CNS 95.2% | U251 CNS 97.5% | PC-3 prostate 80% | SK-MEL-5 melanoma 94.6% | UACC-62 melanoma 85% | LOX IMVI melanoma 98.7% | SK-MEL-28 melanoma 103% | SK-MEL-2 melanoma 99.7% | EKVX NSCLC 92.3% | SN12C renal 92.7% | UO-31 renal 76% | TK-10 renal 104% | ACHN renal 103% | CAKI-1 renal 77.3% | A498 renal 81.6% | CCRF-CEM leukemia 92.7% | MOLT-4 leukemia 88.3%

Cc1c2cnccc2c(C)c2c1c1cc(C#N)ccc1n2C
active: HCT-15 colon -20.6% | HT29 colon -18.9% | SNB-75 CNS -35.8% | SNB-19 CNS -1.41% | U251 CNS -10.5% | PC-3 prostate -17.2% | SK-MEL-5 melanoma -98.7% | UACC-62 melanoma -52.6% | LOX IMVI melanoma -35.6% | SK-MEL-28 melanoma -39.7% | SK-MEL-2 melanoma -75.4% | EKVX NSCLC -3.54% | SN12C renal -5.29% | UO-31 renal -4.29% | TK-10 renal -13% | ACHN renal -2.32% | CAKI-1 renal 6.63% | A498 renal -65.6% | CCRF-CEM leukemia -16.8% | MOLT-4 leukemia -11.2%

CC(C)c1ccc(-n2c(=S)[nH]c3sc4cc(O)ccc4c3c2=O)cc1
inactive: HCT-15 colon 97.7% | HT29 colon 113% | SNB-75 CNS 85.9% | SNB-19 CNS 90.4% | U251 CNS 103% | PC-3 prostate 100% | SK-MEL-5 melanoma 98.6% | UACC-62 melanoma 93.6% | LOX IMVI melanoma 96.9% | SK-MEL-28 melanoma 103% | SK-MEL-2 melanoma 121% | EKVX NSCLC 103% | SN12C renal 99.5% | UO-31 renal 77% | TK-10 renal 123% | ACHN renal 99% | CAKI-1 renal 91.7% | A498 renal 61.5% | CCRF-CEM leukemia 103% | MOLT-4 leukemia 98%

— PubChem BioAssay (NCI)
